Screening results (PubChem BioAssay)
ULK1 primary: blocks human autophagy kinase ULK1 | inhibition, % at 5.96 µM | AlphaScreen Atg13 phosphorylation by ULK1, luminescence | AID 1259251 | hit rate 1.9% among 30,000 | O75385; in the data active = inhibition above about 43%;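 note: 0% = median of compound wells and 100% = no enzyme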
ASK1 inh: inhibitors of human ASK1 kinase; Q99683; AlphaScreen MKK6 phosphorylation by ASK1, luminescence; inhibition, % at 7.44 µM; hit rate 0.99% among 22,000; in the data active = inhibition above about 35%;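 note: 0% = median of compound wells and 100% = no enzyme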
* hit, by the source's call; x = no result given. Shown are actives, neighbours in structure and some others; about 2.5% of the full set was active somewhere.

SMILES	ULK1 primary	ASK1 inh
CN(C)[C@@H]1C(=O)C(C(N)=O)=C(O)[C@@]2(O)C(=O)C3=C(O)c4c(O)cccc4[C@@](C)(O)[C@H]3C[C@@H]12	24.4	x
CC(CO)NC(=O)C1C=C2c3cccc4[nH]cc(c34)C[C@H]2N(C)C1 (some centres undefined)	22.1	x
COc1cccc([C@H](C)NC(=O)c2cn(CCN3CCCC3)c3cc(-c4cn[nH]c4)ccc23)c1	-0.1	-6.3
CCN(CC)C(=O)N[C@H]1C=C2c3cccc4[nH]cc(c34)C[C@H]2N(C)C1	61.9*	x
O=C(c1ccc2cncc(-c3cc4ccccc4o3)c2n1)N1CCC2(CC1)OCCO2	7.9	x
CCC(=O)OC(Cc1ccccc1)(c1ccccc1)[C@H](C)CN(C)C (some centres undefined)	94.6*	x
CN(C)[C@@H]1C(=O)C(C(N)=O)=C(O)[C@@]2(O)C(=O)C3=C(O)c4c(O)ccc(Cl)c4[C@@](C)(O)C3C[C@@H]12 (some centres undefined)	49.2*	x
C[C@H](N)[C@H](O)c1ccccc1	-10.4	x
CC(CC(C(N)=O)(c1ccccc1)c1ccccc1)N(C)C (centres undefined)	2.2	x
O=C1NC(=S)NC(=O)C1=Cc1ccc(I)o1	24.2	x
COc1cc2c(cc1OC)C13CCN4CC5=CCOC6CC(=O)N2C1C6C5CC43 (centres undefined)	3.1	x
C[C@H](N)[C@H](O)c1ccc(O)c(O)c1	71.5*	x
CN(C)C1C(=O)C(C(N)=O)=C(O)C2(O)C(=O)C3=C(O)c4c(O)cccc4C(C)(O)C3CC12 (centres undefined)	71.6*	x
CCCCCOC(=O)Cl	-5.2	x
[Cl][Cr]([Cl])[Cl]	12.7	x
